From PubChem BioAssay AID687001 (Broad Institute, 2013) come the findings set out here.

Molecules are shown by their SMILES. Potency and affinity values are given separately. The source made the active and inactive calls.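 How the source made its calls: active means signal-lowering compounds whose fitted half-maximal concentration is at or below twice the top tested dose in every run; inconclusive means runs disagree, flat 30 to 70% inhibition, or poor curve fit; inactive means the rest.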

The experiment deals with Protein S100-A4 (Homo sapiens) (UniProt P26447). The experiment is described as follows: S100A4-myosin IIA binding inhibitor potency, dose response, biochemical, fluorescence polarization, cherry-picked hits (AID 687001).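 Further: 0% = DMSO neutral control wells and -100% = TFP positive control wells.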 As to conditions: FP, S100A4/TAMRA-myosin IIA peptide binding; series mostly up to 11 µM. (In general: Fluorescence polarisation rises when a labelled molecule tumbles more slowly, as on binding a larger partner.)
Protein S100-A4 (Homo sapiens), sequence (P26447 whole entry, looked up): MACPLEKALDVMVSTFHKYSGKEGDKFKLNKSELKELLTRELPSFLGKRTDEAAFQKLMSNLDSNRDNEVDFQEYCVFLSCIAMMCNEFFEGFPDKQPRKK
Take `CN(C)c1ccc(/C=C(\C#N)C(=O)OCC(=O)N(C)C2CCS(=O)(=O)C2)cc1` (centres undefined): the activity change, negative = inhibition is 128% [at 2.6 µM] (inactive).
For `COc1ccc(Cl)cc1S(=O)(=O)n1ccnc1`, the call was inactive.
Still for that read-out and setting: as for `Cc1ccc(S(=O)(=O)N(C)C[C@H]2OCCCC[C@@H](C)Oc3ccc(NS(=O)(=O)c4c(C)noc4C)cc3C(=O)N([C@@H](C)CO)C[C@H]2C)cc1`, the entry is “inactive”; as for `CC(C)C#Cc1cnc2c(c1)C(=O)N([C@H](C)CO)C[C@H](C)[C@H](CN(C)C(=O)Nc1ccc(F)cc1)O2`, “inactive”; as for `Cn1c(=O)[nH]c(=O)c2c1nc(SCC(=O)O)n2CCOc1ccccc1`, “inactive”.
As for `C[C@@H]1CCCCO[C@@H](CN(C)C(=O)Nc2cccc3ccccc23)[C@H](C)CN([C@@H](C)CO)C(=O)c2cc(NC(=O)C3CCCCC3)ccc2O1`, the molecule was called inactive.
Regarding `CCCNC(=O)N[C@H]1C=C[C@@H](CC(=O)N2CCN(C)CC2)O[C@@H]1CO`, the call was inactive.
With `Cc1ccc(C(=O)N2CCCC(CCC(=O)N3CCN(c4ccccn4)CC3)C2)cc1` (centres undefined), the result was inactive.
On to `COc1ccccc1CCNC(=O)C(=O)NCCC1CCCCN1S(=O)(=O)c1ccccc1` (centres undefined), for which the result was inactive.
Regarding `COc1cc(OC)c2ccc(=O)oc2c1C(CC(=O)N1CCN(c2ccccc2)CC1)c1ccc2c(c1)OCO2` (centres undefined), the outcome was inactive.
Consider `COCC(=O)N1[C@@H](C#N)[C@H](c2ccc(-c3cccc(F)c3)cc2)[C@@H]1CO`, for which the outcome was inactive.
Still for that read-out and setting: as for `COc1ccccc1NC(=O)N1CC(=O)N2[C@H](CO)[C@H](c3ccc(-c4ccc(F)cc4)cc3)[C@@H]2C1`, the entry is “inactive”; as for `COc1ccc(NC(=O)CN(C)C(=O)C2CC(=O)N(c3ccc4c(c3)OCCO4)C2)cc1` (centres undefined), “inactive”.
`Cc1cc(/C(N)=N/OC(=O)Nc2ccccc2)no1`: the call was inactive.
Take `CC(C)NC(=O)N(C)C[C@@H]1Oc2cc(-c3ccncc3)ccc2S(=O)(=O)N([C@H](C)CO)C[C@H]1C`: the call was inactive.
In the case of `COC(=O)C[C@@H]1CC[C@H]2[C@H](COc3ccc(NS(=O)(=O)c4ccc(C)cc4)cc3C(=O)N2C)O1`, the molecule was classed as inactive.
With `C[C@@H]1CN([C@H](C)CO)C(=O)c2cc(NC(=O)Nc3ccc(C(F)(F)F)cc3)ccc2O[C@@H]1CN(C)C(=O)Nc1ccc(C(F)(F)F)cc1`, the molecule was called inactive.
On to `COc1cccc(CNC(=O)C2CCCN(S(=O)(=O)c3ccc4c(c3)C(C)(C)C(=O)N4C)C2)c1` (centres undefined), for which the result was inactive.
On the same count and under the same terms, next, `C[C@@H]1CN([C@H](C)CO)C(=O)c2cc(C#Cc3ccccc3)cnc2O[C@@H]1CN(C)C(=O)c1ccccc1F`: “inactive”.
On to `C[C@@H]1CN([C@H](C)CO)C(=O)c2ccccc2-c2ccccc2CO[C@H]1CN(C)C(=O)Oc1ccccc1`, for which the result was inactive.
With `Cc1ccc(S(=O)(=O)Nc2ccc3c(c2)C(=O)N([C@H](C)CO)C[C@@H](C)[C@@H](CN(C)C(=O)NC(C)C)OCCCC[C@@H](C)O3)cc1`, the molecule was classed as inactive.
As for `CC(OC(=O)C1CC(=O)N(Cc2ccco2)C1)C(=O)Nc1ccc(F)cc1Cl` (centres undefined), the molecule was classed as inactive.
In the case of `CCOC(=O)C1CCCN(C(=O)c2cc(S(=O)(=O)N3CCCCCC3)ccc2OC)C1` (centres undefined), the molecule was called inactive.
For `Cc1ccnc(NC(=O)C(C)N2C(=O)c3ccccc3S2(=O)=O)c1` (centres undefined), the result was inactive.
Regarding `CC(C)CC#Cc1ccc2c(c1)O[C@@H](CN(C)C(=O)Nc1ccccc1)[C@@H](C)CN([C@H](C)CO)S2(=O)=O`, the molecule was classed as inactive.
Same read-out and setting: next, `O=C(c1ccc(N2C(=O)CCC2=O)cc1)N1CCCSC1=Nc1ccccc1`: “inactive”; `Cc1ccc(S(=O)(=O)Nc2ccc3c(c2)nc(CCN2CCN(c4ccccn4)CC2)n3C)cc1`: “inactive”; `Cn1c(CC(=O)NNC(=O)c2ccc(F)cc2F)nc2ccccc21`: “inactive”.
On to `CCN(CC)C(=O)c1ccccc1NS(=O)(=O)c1cccs1`, for which the call was inactive.
On to `Cc1ccc(S(=O)(=O)Nc2ccc3c(c2)C(=O)N([C@H](C)CO)C[C@@H](C)[C@H](CN(C)S(C)(=O)=O)OCCCC[C@@H](C)O3)cc1`, for which the call was inactive.
Regarding `OC(CNC1CCCCCC1)COc1cccc2ccccc12` (centres undefined), the outcome was inactive.
Turning to `C[C@@H]1CN([C@@H](C)CO)C(=O)c2cc(C#CCc3ccccc3)cnc2O[C@@H]1CN(C)CC1CC1`, the call was inactive.
Consider `COC(=O)CCCC1=CC2=C(c3ccccc3)C(=O)C(C)(OC(=O)C3CCCC3)C(=O)C2=CN1Cc1ccc2c(c1)OCO2` (centres undefined), for which the molecule was classed as inactive.
With `COc1ccc2oc(C)c(C(=O)c3ccc(C)cc3)c2c1`, the outcome was inactive.
As for `Cc1ccc([N+](=O)[O-])cc1N=Nc1c(C)[nH]n(C(N)=S)c1=O`, the outcome was inactive.
Consider `N#C[C@@H]1[C@H](c2ccccc2-c2cccc(F)c2)[C@@H](CO)N1C(=O)C1CC1`, for which the molecule was classed as inactive.
As for `CCc1ccc(C(=O)NNC(=O)c2cccc(N3C(=O)CCC3=O)c2)cc1`, the molecule was classed as inactive.
In the case of `CC(OC(=O)C1=COCCO1)C(=O)Nc1ncc(Cl)cc1Cl` (centres undefined), the outcome was inactive.
The same measure, in the same setting: next, `CC(C)CC#Cc1cnc2c(c1)C(=O)N([C@H](C)CO)C[C@@H](C)[C@H](CN(C)S(C)(=O)=O)O2`: “inactive”.
